Test results published in PubChem BioAssay (NCI).
The panel holds about 83,000 compounds, 20% with a hit somewhere; the sample as a whole holds those more often.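 Assay: single dose, 48 h. Readout: percent growth (0 = no net growth; negative = cell death). Active: <10.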 A number with no mark means an inactive call. Active and inactive are the calls of the source.

Tested on: HL-60(TB) leukemia
Assay: NCI-60 one-dose screen, 48 h (100 = growth as untreated, 0 = no growth, -100 = all killed)
Settings: 10 µM unless noted

| Compound | growth |
| --- | --- |
| CCCCCCCCCCCCCCCCCC[S+](C)CC (stereo not given) | 13% |
| COc1cc(/C=C/c2cc(/C=C/c3ccc(O)c(OC)c3)nc(N)n2)ccc1O | 3.67% (active) |
| Cc1ccc(C2CC(c3ccc(Nc4ccnc5cc(Cl)ccc45)cc3)=NN2C=O)cc1 (stereo not given) | 9.36% (active) |
| COc1cc2c(cc1OC)C(=O)C(CC1CCN(C(=O)Nc3ccc(C)cc3)CC1)C2 (stereo not given) | 125% |
| CCN1C(=O)N(CC)C2C1NN=c1s/c(=C\c3ccccn3)c(=O)n12 (stereo not given) | -22.5% (active) |
| NC(N)=N/N=C/c1cccc(Br)c1 | 95.3% |
| COc1ccc(/C=N/Nc2nc3ccccc3s2)cc1 | 84.9% |
| COc1cc(/C=C/c2cc(/C=C/c3ccc(O)c(OC)c3)n(-c3ccccc3)c(=O)n2)ccc1O | 70.9% |
| O=[N+]([O-])c1cccc(-c2nc3sccn3c2-c2ccnc(NCCCNS(=O)(=O)c3ccc(Br)cc3)n2)c1 | 19.2% |
| Cc1cnc(N)s1 | 97.7% |
| NC(N)=N/N=C/c1ccccc1 | 99.5% |
| CC(=O)N1N=C(c2ccc(Nc3nc(Nc4ccc(F)cc4)nc(Nc4ccc(Cl)cc4)n3)cc2)CC1c1ccc(Cl)cc1 (stereo not given) | 166% |
| NC(=O)NCCCC(N)C(=O)O (stereo not given) | 105% |
| CCN(CC)CCCNc1nc2ccccc2c2c(=O)c3cc(Cl)ccc3sc12 | 64.5% |
| CCOC(=O)C1=C(c2ccccc2)N=C2SC=C(c3cccc([N+](=O)[O-])c3)N2C1c1ccc(O)cc1 (stereo not given) | 107% |
| CNC1=C(Br)C(=O)c2c(C(=O)OC)c(C)nc(C)c2C1=O | 24.5% |
| COc1ccc(NC(=O)c2sc3nc(C)c(C(=O)c4ccc(OC)cc4)cc3c2N)cc1 | 6.31% (active) |
| COc1ccc2c(c1)c(-c1nonc1-c1cn(C)c3ccccc13)cn2C | 2.88% (active) |
| O=c1oc2ccccc2cc1-c1nn(-c2ccccc2)cc1-c1nn[nH]n1 | 96.8% |
| Cc1ccc(C(=O)N2C/C(=C/c3ccc(F)cc3)C(=O)/C(=C/c3ccc(F)cc3)C2)cc1 | 81.6% |

| Compound | growth |
| --- | --- |
| COC(=O)c1cccc2c1N(C)c1c(cccc1C(=O)OC)CC2 | 71.6% |
| O=C(/C=C/C12c3ccccc3C(c3ccccc31)C1C(=O)NC(=O)C12)c1ccco1 (stereo not given) | 8.34% (active) |
| CCCCCCCCn1ccc2cc(NC(=O)Cn3cc(CN4CCOCC4)nn3)ccc21 | 97.4% |
| Cc1nn(-c2ccccc2)c(Oc2ccccc2)c1/C=N/NC(=O)Cn1c(=O)sc2ccccc21 | 5.9% (active) |
| COC(=O)c1ccccc1N(C)C | 87.6% |
| COc1ccc2[nH]cc(C3(c4c[nH]c5ccc(OC)cc45)C(=O)Nc4ccc(Cl)cc43)c2c1 | 10.9% |
| CC(=O)OC1Oc2cc(C)c(C)cc2-c2oc(=O)c(-c3cc4ccccc4oc3=O)cc21 (stereo not given) | 93.4% |
| CO[C@H]1CC(O[C@@H]2/C(C)=C/C[C@@H]3C[C@@H](C[C@]4(CC[C@H](C)[C@@H](C5CCCCC5)O4)O3)OC(=O)[C@@H]3C=C(C)/C(=N/O)[C@H]4OC/C(=C\C=C\[C@@H]2C)[C@]43O)O[C@@H](C)C1O (stereo not given in full) | -48.7% (active) |
| COc1ccc(CCN2C(=O)CCSC2=S)cc1 | 72.3% |
| CN1CCN(CCCNc2nccc(-c3c(-c4ccc(F)c(O)c4)nc4sccn34)n2)S1(=O)=O | 78.3% |
| N#CCCN1C/C(=C/c2ccc(Cl)cc2)C(=O)/C(=C/c2ccc(Cl)cc2)C1 | -16.5% (active) |
| O=C(Nc1ccc(Nc2ncnc3sc4c(c23)CCOC4)cc1)Nc1ccc(Cl)c(C(F)(F)F)c1 | 98.9% |
| CCN(CC)CCCCCCCCNc1c2ccc(Cl)cc2nc2ccc(OC)cc12 | -53.2% (active) |
| O=C(Nc1ncc(Cc2ccc(Cl)cc2)s1)c1ccc2c(c1)OCCO2 | -49.3% (active) |
| C=C1C(=O)O[C@H]2[C@H]1CC/C(COC(=O)/C=C\C(=O)NCc1ccc(Cn3c(=O)sn(-c4ccc(C#N)cc4)c3=O)cc1)=C\CC[C@@]1(C)O[C@@H]21 | -40.3% (active) |
| O=C1OCC2=C1C(c1cccc([N+](=O)[O-])c1)c1cc3c(cc1N2CCO)CCC3 (stereo not given) | -26.9% (active) |
| O=C(N/N=C/c1ccccc1O)c1ccccc1O | 4.12% (active) |
| Cc1cc(NCC(=O)Nc2ccc(-c3nc4ccccc4s3)cc2)no1 | 96.5% |
| Cc1cc(C)c([O-])c(CN(C)CCN(C)Cc2cc(C)cc(C)c2[O-])c1.O=C([O-])c1cccc(C(=O)[O-])n1.[Ti+4] | -7.45% (active) |
| C[N+](C)(C)C(=O)c1ccccc1 | 125% |
